Measured values: ChEMBL document CHEMBL3433997, “St. Jude Leishmania screening dataset” (2016)

Assays:
Format in all cases: functional
[1] = target: Solute carrier family 2, facilitated glucose transporter member 1 (Homo sapiens) (UniProt P11166); assay: ST_JUDE_LEISH: Cytotoxicity at 2uM final concentration against transgenic Leishmania Mexicana promastigotes LmGLUT1 that are glucose transport deficient and complemented with the human glucose transporter GLUT1. Activity is measured by DNA content using SYBR green in vitro
Solute carrier family 2, facilitated glucose transporter member 1 (Homo sapiens), sequence (P11166 whole entry): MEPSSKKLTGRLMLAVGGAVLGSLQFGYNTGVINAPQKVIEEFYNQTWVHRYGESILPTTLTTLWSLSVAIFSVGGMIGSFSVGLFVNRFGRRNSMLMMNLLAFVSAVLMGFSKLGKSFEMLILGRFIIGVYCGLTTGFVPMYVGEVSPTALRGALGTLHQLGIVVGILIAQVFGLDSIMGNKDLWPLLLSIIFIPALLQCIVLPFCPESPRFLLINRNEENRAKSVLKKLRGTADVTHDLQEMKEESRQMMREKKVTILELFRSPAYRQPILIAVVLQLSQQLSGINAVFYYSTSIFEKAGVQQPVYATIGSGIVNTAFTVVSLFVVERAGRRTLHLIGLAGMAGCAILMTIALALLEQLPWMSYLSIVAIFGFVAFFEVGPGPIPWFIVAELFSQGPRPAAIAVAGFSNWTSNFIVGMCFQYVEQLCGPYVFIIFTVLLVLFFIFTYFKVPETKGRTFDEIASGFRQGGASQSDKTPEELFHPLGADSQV

[2] = target: Hexose transporter 1 (Plasmodium falciparum) (UniProt O97467); assay: ST_JUDE_LEISH: Cytotoxicity at 2uM final concentration against transgenic Leishmania Mexicana promastigotes LmPfHT that are glucose transport deficient and complemented with the Plasmodium falciparum hexose transporter. Activity is measured by DNA content using SYBR green in vitro
[3] = target: Glucose transporter (Leishmania mexicana) (UniProt O61059); assay: ST_JUDE_LEISH: Cytotoxicity at 2uM final concentration against transgenic Leishmania Mexicana promastigotes LmGT2 that are glucose transport deficient and complemented with the L. Mexicana glucose transporter 2. Activity is measured by DNA content using SYBR green in vitro

Compound	inhibition [1] [%]	inhibition [2] [%]	inhibition [3] [%]
Cc1ccc(N2C(N)=NC(N)=NC2c2ccccc2)cc1 (stereo not drawn)	2.79	2.24	2.13
CC(C)C[C@H](Nc1ccnc(NCC2CCCCC2)n1)C(=O)NCCOc1ccccc1	2.57	3.02	2.47
O=C(NCc1cccc(F)c1)Nc1cccc(-c2cccc(-c3nc4cc(C(F)(F)F)ccc4[nH]3)c2)c1	0.12	2.8	-2.1
Oc1cccc(-c2nc(-c3ccccc3)c(-c3ccc4oc5ccc(-c6[nH]c(-c7cccc(O)c7)nc6-c6ccccc6)cc5c4c3)[nH]2)c1	3.36	2.88	2.11
CN(C)CCCOC(=O)c1cc2cc(-c3ccccc3)ccc2n1S(=O)(=O)Cc1ccccc1	5.88	10.6	1.19
CN1CCN(c2ccc(CNc3ccc4ncc(-c5ccc(OC(F)(F)F)cc5)n4n3)cc2)CC1	-2.29	-1.23	-1.25
Oc1ccc(-c2cncc(NCc3ccc(F)c(F)c3)c2)cc1	7.16	7.41	7.98
O=C(Cc1cccc(Cl)c1)Nc1cccc(-c2c[nH]c3nc(Nc4cccc(OCc5ccccc5)c4)ncc23)c1	6.67	6.61	5.74
Cc1ccc2[nH]c(-c3cc(-c4ccc(OCc5ccccc5)cc4)cnc3N)nc2c1	1.75	2.05	-0.31
O=C(Nc1ccc([N+](=O)[O-])cc1O)Nc1ccccc1Oc1ccccc1	-1.52	-0.84	-0.04
N#Cc1cccc(NC(=O)Nc2ccc(-c3cccc(-c4nc5cc(F)ccc5[nH]4)c3)cc2)c1	3.67	1.58	4.18
COc1ccc(CN(C)Cc2cc(C(C)C)c(C)cc2O)cc1F	2.07	1.85	-2.13
Cc1cc(NC(=O)Nc2ccc3nc(C)oc3c2)c2cc(Cl)ccc2n1	3.48	2.12	1.38
CC(C)(C(=O)NCCC1CCN(CCCCCNC(=O)/C=C/c2ccc(Cl)c(Cl)c2)CC1)c1ccc(Cl)cc1	5.49	4.45	4.35
CC(=O)c1ccccc1OCCSc1nnc(Cc2cccs2)n1C1CCCCC1	1.7	2.09	1.75
O=C(NC1CCN(Cc2ccccc2)CC1)c1ccc(-c2nc3cc4ccccc4cc3[nH]2)s1	3.9	2.65	4.03
CC[C@H](C)CNC(=O)c1cncc(-c2ccc(CN(C)C3CCN(C)CC3)cc2)c1	3.57	3.62	5.08
COc1ccc(Nc2nccc(NCCNC(=O)Nc3ccccc3F)n2)cc1	2.23	3.75	-0.4
Cc1noc(C)c1-c1cccc(CNCc2cccc(-c3ccc(-c4nc5cccc(C)c5[nH]4)cc3)c2)c1	1.89	1.4	0.96
CCCCCCCCS(=O)(=O)NCCCC1CCN(CCCCCNC(=O)C=Cc2ccc(Cl)c(Cl)c2)CC1	2.57	-0.32	2.95
N[C@@H](CCNCc1ccc(-c2cccnc2)cc1)Cc1ccc(F)c(F)c1	0.43	0.41	0.4
CC(C)(C)C(Cn1ccnc1)NCc1c[nH]nc1-c1ccc(-c2ccccc2)cc1 (stereo not drawn)	11.2	16.9	11.5
COc1ccc2[nH]ccc(=NN=Cc3cccnc3)c2c1	1.08	-2.41	1.2
COc1ccc(NC(=O)/C=C/c2ccccc2Cl)cc1OCCN1CCC(c2nc3ccccc3[nH]2)CC1	3.22	1.68	2.78

Compound	inhibition [1] [%]	inhibition [2] [%]	inhibition [3] [%]
c1ccc(Oc2ccc(Nc3ccnc(Nc4ccc(OCCN5CCCCC5)cc4)n3)cc2)cc1	8.95	12.8	18.4
COc1cc(Nc2ccnc3cc(-c4ccccn4)ccc23)cc(OC)c1OC	5.56	8.67	5.6
N=C(N)c1cccc(-c2cc(-c3cccc(C(=N)N)c3)on2)c1	0.92	2.23	-0.32
CN1CCc2cc(CN3CC4(C)CC3CC(C)(C)C4)c(O)cc2C(c2ccccc2)C1 (stereo not drawn)	0.04	-0.55	-0.09
O=C(/C=C/c1ccc(Cl)c(Cl)c1)NCCCCCN1CCC(NC(=O)Nc2ccc3c(c2)OCO3)CC1	0.33	2.53	4.27
CC(C)CCNc1nc(NCCCc2ccccc2)c2cc(O)ccc2n1	24.8	18.8	8.25
CCC(CC(C)C(=O)O)=C(c1ccccc1)c1ccccc1 (stereo not drawn)	-0.78	-0.86	0.2
CC(=O)c1cc(N2CCOCC2)ccc1N	2.03	1.08	2.38
COc1ccc(C(=O)Nc2ccc3oc(-c4ccc(C(F)(F)F)cc4)cc3c2)cc1CCCN(C)C	1.78	2.26	0.34
CCc1c[nH]c2c(N3CCCC3=O)cc(C(=O)N[C@@H](Cc3ccccc3)[C@H](O)CNC(C)(C)c3cccc(OC)c3)cc12	-0.15	1.3	1.9
COc1ccc(-c2cccc(NC(=O)c3ccc(Cl)cc3)c2)cc1CN1CCCN(C)CC1	7.89	8.76	7.23
N#Cc1cccc(C(=O)Nc2ccc(-c3nc4ccccc4[nH]3)cc2)c1	0.28	-0.34	-0.95
Cc1ccc2nc(C)n(C3CCN(C(=O)C4(c5ccccc5)CC4)CC3)c2c1	5.47	6.02	5.27
OCCN1CCN(Cc2ccc(-c3ccc(-c4nc5cc(C(F)(F)F)ccc5[nH]4)s3)cc2)CC1	5.47	4.05	4.01
Cc1[nH]c(C)c(-c2cccc(-c3ccc(OC(F)(F)F)cc3)c2)c(=O)c1Br	1.89	4.46	-1.64
Cc1ccc(C)c(CN2CCC(CNC(=O)c3cc4ccc5cccnc5c4[nH]3)CC2)c1	0.51	-0.66	-0.23
Cc1ccc(NCC(=O)Nc2ccc(F)c(Cl)c2)cc1S(=O)(=O)N1CCOCC1	2.54	1.86	0.32
COc1cc2nc(N3CCC(CNC(=O)c4ccc(-c5ccc(C#N)cc5)cc4)CC3)nc(N)c2cc1OC	1.64	1.87	1.74
CC(C)(C)OC(=O)N1CCC(C2CCN(C(=O)OC(C)(C)C)CC2)CC1	-2.91	-1.6	-1.48
O=C(/C=C/c1ccc(-c2nc3ccc(Cl)cc3[nH]2)cc1)NCc1cccc(F)c1	4.5	4.66	4.07
Fc1ccc2[nH]c(-c3cccc(-c4cccc(CNCCN5CCNCC5)c4)c3)nc2c1	2.5	2.3	0.88
COc1ccccc1CCNc1nc(C)cc(N[C@@H](Cc2ccccc2)C(=O)Nc2ccccc2)n1	12	10.7	8.65
CCC(CC)N1CCN(CC(=O)Nc2ccc([N+](=O)[O-])cc2C(=O)Nc2cccc(OC)c2)CC1	3.1	1.8	1.35
CC(=O)Nc1cccc(-c2cn(-c3ccc(OCc4cccc(F)c4)c(Cl)c3)c3ncncc23)c1	2.04	0.08	-0.28

Compound	inhibition [1] [%]	inhibition [2] [%]	inhibition [3] [%]
COc1ccc(-c2cnc(N)c(-c3nc4cc(Br)ccc4[nH]3)c2)cc1	9.38	11.3	6.12
CCCN1CCN(CC(O)CNC(=O)Nc2ccc(Cl)cc2)CC1 (stereo not drawn)	2.81	0.64	4.07
O=C1C(=Cc2c(O)ccc3ccccc23)SC(=NCc2ccccc2)N1Cc1ccccc1	3.93	2.01	3.38
c1cc(CN2CCN(c3ccncc3)CC2)cc(-c2ccc(-c3nc4ccccc4[nH]3)s2)c1	3.45	2.53	2.03
COc1ccc2ncc(Cl)c([C@H](O)CN3CCC(NCc4cc5c(cn4)OCCO5)CC3)c2c1	11	7.96	6.66
COC(=O)Cn1c2ccccc2c2c(N)c(C(=O)OC)c(C)nc21	0.93	0.97	-0.45
O=C(c1ccccc1)N1COCC(CCN2CCC(N3CCCC3)CC2)(c2ccc(Cl)c(Cl)c2)C1 (stereo not drawn)	2.71	-0.49	2.59
CCNc1cc(C(=O)N[C@@H](Cc2ccccc2)[C@H](O)CNCCc2cccc(C(F)(F)F)c2)cc(N2CCCC2=O)c1	1.16	1.57	-0.87
Cc1oc(-c2ccc(Cl)cc2)cc1C(=O)NCCC1CCN(CCCCCNC(=O)/C=C/c2ccc(Cl)c(Cl)c2)CC1	-0.57	-1.53	-2.41
O=C(NC1CCC(CCN2Cc3cccc(C(F)(F)F)c3C2)CC1)c1cccc(-c2cccnc2)c1 (stereo not drawn)	3.38	1.73	2.16
COc1ccccc1CNC(=O)c1cc(C2CC2)nc2c1cnn2C(C)C	15.2	11.5	8.12
CCC[C@@H]([C@@H](CC1CCCCC1)C(=O)N[C@H](C(=O)Nc1nccs1)C(C)(C)SCCOCCOCC)N(O)C=O	6.4	5.16	5.39
COc1ccccc1CN1CCC(CNC(=O)c2cc(-c3cccc(C(F)(F)F)c3)cs2)C1 (stereo not drawn)	0.96	1.45	1.94
COc1cccc(CN2CCCC(COC(c3ccc(F)cc3)c3ccc(F)cc3)C2)c1O (stereo not drawn)	0.95	1.89	-0.91
O=[N+]([O-])c1cccc(CNCC2CCN(Cc3ccc4ccccc4c3)CC2)c1	16.5	3.55	2.23
CN1CCN(Cc2ccc(-c3ccc4c(Nc5cc(O)c(F)cc5Cl)ccnc4c3)o2)CC1	4.84	2.61	2.56
CC(Oc1c(C2CCN(CCCCNC(=O)c3ccc(-c4ccc(C#N)cc4)cc3)CC2)ccc2c1CCCC2)C(N)=O (stereo not drawn)	-0.84	1.22	0.3
COc1ccc2nccc([C@@H](O)CN3CCC(NC(=O)Cn4nc(-c5ccc(C(F)(F)F)cc5)ccc4=O)CC3)c2c1	4.01	3.03	1.3
CN(C)CCC1CCN(CCS(=O)(=O)c2cccc(Nc3ccc(-c4cccc(F)c4)cn3)c2)CC1	-0.27	3.28	3.78
Cc1nc2ccc([N+](=O)[O-])cc2c(=O)n1OCc1ccccc1	2.26	2.03	2.66
CN1CCCC1CCNc1ncc2c(-c3ccc(NC(=O)Nc4cc(C(F)(F)F)ccc4F)cc3)nn(C)c2n1 (stereo not drawn)	3.33	1.92	3.95
NC(=O)c1c(Cl)nc2ccccc2c1Cl	4.35	4.69	4.04
Cc1nc(-c2cccc3c(NC(=O)Nc4ccc5nccc(N6CCN(C)CC6)c5c4)cccc23)no1	4.28	4.25	6.65
